Data reported in PubChem BioAssay (NCATS).
Unmarked numbers belong to inactive results. Records with an inconclusive call do not appear. Where a call stands in place of a potency, no number is given. Activity calls are given as the source filed them. Unless noted, calls follow the shape of the dose curve; as a rule, active = well fitted curve in the direction sought with a large enough effect; inconclusive = small, poorly fitted or top-dose-only effect, or another doubt; inactive = no such curve, though single readings can be large; an effect the other way counts as inactive or inconclusive.

Columns and labels:
[1] = Cell Viability - MRC5 (AID 434; calls by dose curve;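 also: potency is read from the fitted curve at half-maximal effect; cells exposed to compound for 40 hours at 37 °C; potency reflects cytotoxicity seen as loss of intracellular ATP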); conditions: MRC5 lung fibroblast viability, qHTS
Summary of the method: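 MRC5 normal human lung fibroblasts (1500/well) were treated with compounds for 40 hr at 37 °C in complete medium, and viable cells were measured as intracellular ATP by CellTiter-Glo luminescence. AC50 came from Hill fits, normalized to DMSO and 100 uM tamoxifen.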

[2] = Cellular Toxicity (caspase-3) HepG2 (AID 654); conditions: HepG2 caspase-3 activation, luminescence; series mostly up to 92.2 µM;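 also: cells exposed to compound for 16 hours before reading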
Summary of the method: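 HepG2 cells (1500/well) in complete medium were treated with compounds for 16 hr at 37 °C. Caspase-3/7 activity was then read as luminescence from peptide-aminoluciferin cleavage. AC50 came from Hill fits, normalized to DMSO and 100 uM tamoxifen.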

[3] = Cellular Toxicity (caspase-3) HUV-EC-C (AID 656); conditions: HUV-EC-C cells, caspase-3 activation (apoptosis); series mostly up to 92.2 µM
Summary of the method: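 Luminescent caspase-3/7 activation (aminoluciferin substrate cleavage) in HUV-EC-C cells after 16 hr compound exposure, 37°C. Signal normalized to DMSO basal and 100 uM tamoxifen as 100%; AC50 from concentration-response fitted with the Hill equation.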

[4] = Cellular Toxicity (caspase-3) SHSY5Y (AID 657); conditions: SH-SY5Y caspase-3 activation; series mostly up to 91.7 µM
Summary of the method: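 Luminescent caspase-3/7 readout (aminoluciferin release) in SH-SY5Y cells after 16 h compound exposure in complete medium. Activity scaled between DMSO basal and 10 uM staurosporine as 100%; concentration-response fitted to Hill equation for AC50.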

[5] = Cellular Toxicity (caspase-3) MRC-5 (AID 659); conditions: MRC-5 cells, luminescence, normalized: DMSO 0%, 10 µM staurosporine 100%; series mostly up to 91.7 µM
Summary of the method: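 Luminescence from caspase-cleaved aminoluciferin substrate (Caspase-Glo 3/7, 1 hr RT) reports caspase 3/7 activity in MRC-5 lung fibroblasts after 16 hr compound exposure. Normalized to DMSO basal and 10 uM staurosporine as 100%; AC50 from Hill fits.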

[6] = Cellular Toxicity (caspase-3) Mesangial (AID 660); conditions: mesangial cells, normalized: DMSO 0%, 100 µM tamoxifen 100%; series mostly up to 91.7 µM;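 also: cells exposed to compound for 16 h before the caspase read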
Summary of the method: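 Human renal glomerular mesangial cells (1000/well) were treated with compounds for 16 h at 37 °C in complete medium, then caspase 3/7 activity was read by Caspase-Glo luminescence. Data were normalized to DMSO and 100 uM tamoxifen; AC50 from Hill fits.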

[7] = Cellular Toxicity (caspase-3) SK-N-SH (AID 661); conditions: SK-N-SH caspase-3 activation, qHTS, DMSO as zero, staurosporine as full; series mostly up to 91.7 µM
Summary of the method: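 SK-N-SH human neuroblastoma cells (1500/well) were treated with compounds for 16 hr at 37 °C in complete medium; caspase 3/7 activity was read by Caspase-Glo luminescence. AC50 came from Hill fits of data normalized to DMSO and 10 uM staurosporine.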

[8] = Cellular Toxicity (caspase-3) H-4-II-E (AID 663); conditions: H-4-II-E rat hepatoma; Potency: caspase-3 activation; series mostly up to 92.2 µM;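 also: cells exposed to compound for 16 hr before readout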
Summary of the method: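 Luminescence from caspase-cleaved aminoluciferin substrate, read 20 min after reagent addition, reports caspase 3/7 activation in rat H-4-II-E cells after 16 hr compound exposure. Normalized to DMSO (basal) and 100 uM tamoxifen (100%); AC50 from Hill fits.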

[9] = Cellular Toxicity (caspase-3) N2a (AID 665); conditions: N2a cells, luminescence, normalized: DMSO 0%, 10 µM staurosporine 100%; series mostly up to 92.2 µM;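 also: compound exposure lasted 16 h at 37 °C before readout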
Summary of the method: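 Mouse N2a neuroblastoma cells (1500/well) were treated with compounds for 16 h at 37 °C, then caspase-3/7 activity was read by Caspase-Glo luminescence after 1 h at room temperature. Data were normalized to DMSO and 10 uM staurosporine; AC50 from Hill fits.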

[10] = Cellular Toxicity (caspase-3) NIH 3T3 (AID 666); conditions: NIH 3T3 caspase-3 activation, apoptosis/toxicity, 0% DMSO, 100% is 100 µM tamoxifen; series mostly up to 92.2 µM
Summary of the method: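 Mouse NIH 3T3 fibroblasts (1000 cells/well) were treated with compound for 16 hr at 37°C in complete medium; caspase-3/7 activity was read by Caspase-Glo luminescence. Normalized to DMSO and 100 uM tamoxifen; AC50 from Hill fits.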

[11] = Cellular Toxicity (caspase-3) Renal Proximal Tubule (AID 667); conditions: renal proximal tubule cells, primary cells freshly taken from rat; Potency: caspase-3 activation; series mostly up to 91.7 µM;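 also: cells exposed to compound for 16 hours at 37 °C before detection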
Summary of the method: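 Luminescent caspase 3/7 signal from peptide-aminoluciferin cleavage measures apoptosis in freshly isolated rat kidney proximal tubule cells after 16 h compound exposure. Concentration-response data are normalized to DMSO and 10 uM staurosporine, and AC50 values come from Hill equation fits.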

[12] = MultiTox-Fluor Cytotoxicity Assay - LYMP1-001 - Dead Cells (AID 946); conditions: LYMP1-001 lymphoblastoid cells, dead-cell protease fluorescence; series mostly up to 92.2 µM; also: potency is read from the fitted curve at half-maximal effect
Summary of the method: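 LYMP1-001 lymphoblastoid cells (2500/well) treated 16 h at 37 C. Dead-cell protease cleavage of bis-AAF-R110 read at Ex/Em 485/520. Normalized to DMSO and 15 uM tetraoctylammonium bromide; AC50 from Hill fits.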

[13] = Cell Viability - LYMP1-002 - Assay at 16 hr (AID 948); conditions: LYMP1-002 lymphoblastoid cell viability; series mostly up to 92.2 µM
Summary of the method: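 LYMP1-002 human lymphoblastoid cells, 2500/well; 5 hr 37 C; cpd 16 hr 37 C; CellTiter-Glo 30 min RT; luminescence (ATP). Concentration-response, Hill-fit AC50. Pos ctrl tetraoctylammonium bromide.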

[14] = MultiTox-Fluor Cytotoxicity Assay - LYMP1-002 - Live Cells (AID 955); conditions: LYMP1-002 lymphoblastoid live-cell protease fluorescence viability; series mostly up to 46.1 µM
Summary of the method: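 Human lymphoblastoid LYMP1-002 cells, 2500/well in complete medium, rested 5 hr at 37 C, then exposed to compounds for 16 hr at 37 C. Live-cell protease cleavage of GF-AFC read by fluorescence (Ex/Em 405/510) after 60 min at room temperature; AC50 from Hill fits.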

[15] = MultiTox-Fluor Cytotoxicity Assay - LYMP1-003 - Live Cells (AID 962); conditions: LYMP1-003 lymphoblastoid cells, MultiTox-Fluor live-cell protease fluorescence; series mostly up to 92.2 µM; also: potency is read from the fitted curve at half-maximal effect
Summary of the method: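 LYMP1-003 human lymphoblastoid cells (2500/well) in complete medium were preincubated 5 hr at 37 C, then exposed to compounds for 16 hr at 37 C. Live-cell protease cleavage of GF-AFC read by fluorescence (Ex/Em 405/510); AC50 from Hill fits.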

[16] = Cell Viability - LYMP1-003 - Assay at 24 hr (AID 963); conditions: LYMP1-003 lymphoblastoid cell viability; series mostly up to 92.2 µM
Summary of the method: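 Human lymphoblastoid LYMP1-003 cells (2500/well) were rested 5 hr at 37 C, then exposed to compounds in complete medium for 24 hr at 37 C. Cellular ATP was quantified by CellTiter-Glo luminescence, and AC50 values came from Hill fits of concentration-response data.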

[17] = Cell Viability - LYMP1-002 - Assay at 24 hr (AID 993); conditions: LYMP1-002 lymphoblastoid cells viability; series mostly up to 92.2 µM
Summary of the method: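 Human lymphoblastoid LYMP1-002 cells, 2500/well in complete medium, were treated with compounds for 24 h at 37 C; intracellular ATP was read by CellTiter-Glo luminescence. AC50 values came from Hill-equation fits of qHTS concentration-response data.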

[18] = qHTS Assay for Identification of Small Molecule Inducers of Hypoxia Response (AID 2120; active = well fitted curve in the direction sought with a large enough effect in the signal ratio, with a control signal flat, not every such curve was filed as active; the % refers to the signal ratio); conditions: hypoxia response reporter cells, beta-lactamase ratio readout; series mostly up to 104 µM
Summary of the method: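 HRE-beta-lactamase reporter in CellSensor HRE-bla ME-180 cells, 2500 cells/well in Opti-MEM with 0.5% dialyzed FBS; compounds tested as titration series, 17 h at 37 degrees C. CCF4 substrate 2.5 h at room temperature; AC50 from 460/530 nm ratio.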

[19] = molecular target: Peroxisome proliferator-activated receptor alpha (Homo sapiens) (UniProt Q07869); test: qHTS assay for small molecule agonists of the peroxisome proliferator-activated receptor alpha (PPARalpha) signaling pathway (AID 651778); conditions: PathHunter PPARalpha complementation, chemiluminescence, 6 h; max response: active compounds read high
Chain of Peroxisome proliferator-activated receptor alpha (Homo sapiens) (Q07869 whole entry, looked up): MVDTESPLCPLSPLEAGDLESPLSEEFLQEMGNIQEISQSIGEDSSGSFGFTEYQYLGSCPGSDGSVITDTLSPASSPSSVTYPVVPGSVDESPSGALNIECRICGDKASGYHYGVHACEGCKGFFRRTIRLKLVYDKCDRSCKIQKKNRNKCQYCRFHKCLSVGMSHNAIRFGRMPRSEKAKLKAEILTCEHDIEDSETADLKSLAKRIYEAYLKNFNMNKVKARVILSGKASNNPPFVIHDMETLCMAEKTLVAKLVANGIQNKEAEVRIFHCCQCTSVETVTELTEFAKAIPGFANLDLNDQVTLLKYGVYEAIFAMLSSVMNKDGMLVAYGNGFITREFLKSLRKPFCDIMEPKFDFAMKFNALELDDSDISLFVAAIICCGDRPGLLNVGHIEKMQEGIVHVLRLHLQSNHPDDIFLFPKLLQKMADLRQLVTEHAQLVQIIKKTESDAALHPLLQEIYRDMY
Summary of the method: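 Cells plated at 2,000/well and held overnight at 37 C, 5% CO2, then compound added by pin tool for 6 hr; after PathHunter detection reagent and 60 min at room temperature, chemiluminescence from enzyme complementation was read.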

[20] = qHTS assay for small molecule agonists of the antioxidant response element (ARE) signaling pathway measured by Nrf2-dependant transcriptional activity - cell viability counter screen (AID 720653; active = well fitted curve in the direction sought with a large enough effect in the repeat runs; an effect the other way counts as inactive or inconclusive); conditions: ARE-bla HepG2 viability, CellTiter-Glo ATP luminescence, 16 h; max response: active compounds read low
Summary of the method: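 ARE-bla HepG2 cells (2,000/well) rested 5 hrs at 37C/5% CO2, then exposed to compounds in DMSO for 16 hrs. Viability was read in the same wells as intracellular ATP by luminescence, 30 min at room temperature after reagent addition.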

| Structure (SMILES) | Potency [1] | Potency [2] | Potency [3] | Potency [4] | outcome [5] | outcome [6] | outcome [7] | Potency [8] | outcome [9] | outcome [10] | Potency [11] | Potency [12] | Potency [13] | outcome [14] | Potency [15] | Potency [16] | Potency [17] | Potency [18] | max response [19] | max response [20] |
| --- | --- | --- | --- | --- | --- | --- | --- | --- | --- | --- | --- | --- | --- | --- | --- | --- | --- | --- | --- | --- |
| Cc1ccccc1OCC1CO1 (stereo unspecified) | > 92 µM | inactive | inactive | inactive | inactive | inactive | inactive | inactive | inactive | inactive | inactive | inactive | inactive | inactive | inactive | inactive | inactive | inactive | -1.41% | 0.854% |
| c1cc2c3c(c1)ccc1cccc(c13)C2 | > 92 µM | inactive | inactive | inactive | inactive | inactive | inactive | inactive | inactive | inactive | inactive | inactive | inactive | inactive | inactive | inactive | inactive | inactive | 6.26% | -4.5% |
| Oc1cc2c(cc1O)[C@H]1c3ccc(O)c(O)c3OC[C@@]1(O)C2 | > 92 µM | inactive | inactive | inactive | inactive | inactive | inactive | inactive | inactive | inactive | inactive |  |  |  | 50.1 µM (active) |  |  | inactive | -1.65% | -29.6% |
| Cc1c(C(=O)O)c(O)cc2c1C(=O)c1c(O)c([C@H]3O[C@H](CO)[C@@H](O)[C@H](O)[C@H]3O)c(O)c(O)c1C2=O |  | inactive | inactive | inactive | inactive | inactive | inactive | inactive | inactive | inactive | inactive | inactive |  | inactive | inactive |  |  | inactive | -8.63% |  |
| Nc1ccc(N)c(Cl)c1 | > 92 µM | inactive | inactive | inactive | inactive | inactive | inactive | inactive | inactive | inactive | inactive | inactive | inactive | inactive |  |  | inactive | inactive | 0.817% | 24% |
| CN(C)c1ccc(C(=N)c2ccc(N(C)C)cc2)cc1 |  | inactive | inactive |  | inactive | inactive |  |  | inactive | inactive | inactive | 39.8 µM (active) |  |  |  | inactive | inactive | inactive | -0.198% | -25.3% |
